MEX-5 binding – C. elegans MEX-5 TCR-2 RNA binding activity; MEX-5/FITC-TCR2 RNA binding, fluorescence polarization; active compounds read low; activity score (negative = inhibition of binding), % at 10 µM; 0.38% of 300,000 active;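 active = inhibition past about -25% in most replicates, and total fluorescence under double the plate's negative control median, limit read from the data; inconclusive = replicates evenly split on the limit, or fluorescence at least double controls; inactive = too little inhibition in most replicates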;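 note: 0% = DMSO and -100% = 5 µM competing unlabeled TCR2 RNA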
PABP FP inh – blocks human PABP binding to poly(A) RNA; P11940; fluorescence polarization; calls only at 35 µM; 1% of 290,000 active;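 note: calls also rest on retests at 20 µM and on dose response follow-up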
Target sequence (P11940 whole entry, looked up): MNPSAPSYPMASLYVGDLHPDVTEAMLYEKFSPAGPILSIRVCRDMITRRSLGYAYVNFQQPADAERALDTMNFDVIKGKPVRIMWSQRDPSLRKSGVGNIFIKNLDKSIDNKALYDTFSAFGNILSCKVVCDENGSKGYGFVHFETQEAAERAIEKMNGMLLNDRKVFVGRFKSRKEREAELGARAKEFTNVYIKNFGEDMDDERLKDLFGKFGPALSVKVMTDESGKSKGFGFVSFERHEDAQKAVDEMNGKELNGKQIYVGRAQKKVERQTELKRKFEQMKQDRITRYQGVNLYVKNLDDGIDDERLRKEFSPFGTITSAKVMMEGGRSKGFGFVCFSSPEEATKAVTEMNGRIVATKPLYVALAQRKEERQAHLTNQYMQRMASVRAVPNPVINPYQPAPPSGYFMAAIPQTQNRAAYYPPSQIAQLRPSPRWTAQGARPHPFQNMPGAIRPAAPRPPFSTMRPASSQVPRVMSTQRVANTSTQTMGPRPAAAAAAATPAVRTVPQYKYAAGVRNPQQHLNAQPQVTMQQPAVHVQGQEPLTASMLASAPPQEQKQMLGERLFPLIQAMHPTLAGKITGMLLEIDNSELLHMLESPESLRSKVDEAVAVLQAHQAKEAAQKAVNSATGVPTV
eIF4H FP inh – inhibitors of RNA binding by human eIF4H; eIF4H fluorescence polarization binding assay; inhibition, % at 35 µM; 0.94% of 290,000 active;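 note: calls also rest on retests at 20 µM and on dose response follow-up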
EBV gp42 inh – EBV gp42 inhibition | inhibition, % (tested at 21.74 µM) | 0.42% of 220,000 active | Q1HVG2 | Fluorescence polarization binding assay, mP read-out; in the data active = inhibition above about 50%
MLLE-PAM2 inh – blocks PAM2 peptide binding to the PABP1 MLLE domain; P11940; GST-MLLE / FITC-PAM2 fluorescence polarization; inhibition, % at 20 µM; 0.36% of 360,000 active; AID 588489; in the data active = inhibition above about 35%, passing the limit was not always enough;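 note: plate controls were DMSO wells with GST-MLLE for no effect and wells lacking GST-MLLE protein for full effect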
Starred values were filed as active, the others as inactive; i = inactive; ? = inconclusive; . = no result shown; + = active, no number. Rows were chosen to be rich in hits. Some 1.8% of all compounds tested hit in one or more screens of this group. Unless noted, the rule behind the calls is not given here.

SMILES	MEX-5 binding	PABP FP inh	eIF4H FP inh	EBV gp42 inh	MLLE-PAM2 inh
C=CCn1c(N)c(C(=O)OCC)sc1=S	-2.4	i	-12.7	-1.3	48.5*
O=C(NNC(=O)c1ccccc1[N+](=O)[O-])c1ccccn1	-29.1*	i	7.3	-1.2	-4.4
O=C(c1ccc([N+](=O)[O-])cc1)N1CCC(n2nnc3cc(F)ccc32)CC1	3.2	i	-8.1	-1.0	11.5
N=c1c(C(=O)NCc2ccco2)cc2c(=O)n3ccccc3nc2n1CCc1ccccc1	-4.7	+	59.2*	12.5	-10.0
COc1ccc(NC(=S)Nc2cccc(Cl)c2)cc1OC	-2.2	i	4.5	-12.6	36.8*
COC(=O)c1ccc(CC(=O)c2c(C)cc(O)cc2O)o1	-3.5	+	79.9*	-16.9	1.0
CCCCn1c(O)c(N=Nc2ccccn2)c2ccccc21	-30.8*	i	4.7	-17.1	-11.8
OCCN1CCN(c2ncnc3c2ncn3[C@H]2CN(Cc3cccs3)C[C@@H](CO)O2)CC1	.	.	.	.	-3.6
CO/N=C\Cc1oc(=O)c(NC(=O)c2ccccc2)cc1C(=O)OC	0.4	+	80.8*	-23.1	-1.4
CC1CCN(C(=S)c2ccc([N+](=O)[O-])cc2)CC1	-1.0	i	3.2	-13.1	43.7*
Cn1nnc(NC(=S)NC(=O)c2cccc3c(Br)cccc23)n1	0.1	i	-12.9	.	39.7*
O=C(NC1CC1)c1[nH]c(C(F)(F)F)nc1-c1ccccc1	.	.	.	.	5.3
CN(C)c1ccc(CC(=O)N2CCCCC2c2cc(C(=O)Nc3cccc4c3CCCC4)no2)cc1 (stereo not drawn)	.	.	.	.	-8.3
S=C(Nc1ccc2nc(-c3ccccn3)c(-c3ccccn3)nc2c1)N1CCCCC1	.	+	38.5	54.6*	30.0
C/C(=N\NC(=O)CCC(=O)Nc1ccccc1)c1cccs1	-2.2	i	1.1*	-14.8	3.7
O=[N+]([O-])c1ccc(NN=C(Oc2ccccc2)c2ccc([N+](=O)[O-])cc2)cc1	.	.	.	.	-103.1
CC1NC(=O)c2cc3ccccc3cc2-n2c1nc1ccccc1c2=O (stereo not drawn)	.	.	.	.	-2.1
CCc1ccc(C(C)NC(=S)NC2CCCCC2)cc1 (stereo not drawn)	3.6	i	-2.4	.	-24.4
COc1ccc(C(C(=O)NC2CCCC2)N(C(=O)c2snc(C(N)=O)c2N)c2cccc(O)c2)cc1 (stereo not drawn)	-6.5	i	68.1*	.	-8.9
O=C(Nc1ccccc1F)C(=Cc1sc(N2CCOCC2)nc1-c1ccccc1)C(=O)Nc1ccccc1F	-43.2*	i	?	61.6*	127.4
Cc1[nH]c2ccccc2c1/C=N/NC(=S)NC(C)C	-26.2*	i	-12.1	2.5	-40.0
COc1ccc(NC(=O)C2(C)Cc3c(-c4ccc(N(C)C)cc4)ccnc3O2)cn1 (stereo not drawn)	.	.	.	.	2.5
CC1(C)CC(=O)C2=C(C1)OC1=C(C(=O)CC(C)(C)C1)C2c1ccc(O)cc1O	?	?	?	116.8*	108.1
O=C(NCc1ccco1)c1cccn2c(=O)c3cc4ccccc4cc3nc12	.	i	24.8	48.0	.
O=C(NC(=S)Nc1ccc(Cc2ccncc2)cc1)c1ccccc1Cl	-0.8	i	1.5	-5.3	42.7*
SMILES	MEX-5 binding	PABP FP inh	eIF4H FP inh	EBV gp42 inh	MLLE-PAM2 inh
c1ccc2c(c1)CCN(c1nc3ccccc3n3cnnc13)C2	2.4	i	6.9	-7.4	-9.4
COc1ccc(CN(CC(=O)NCc2ccccc2)C(=O)c2csnn2)cc1	-4.0	i	0.9	-10.7	7.2
Cc1cc2cc(CNC(=O)c3cc4ccccc4o3)ccc2n1C	-1.7	i	20.9	4.6	.
Cc1ccc(S(=O)(=O)NC(=S)NC2CCCCC2)cc1	-0.5	i	-0.1	-5.3	46.6*
CCC(=O)N1CCC1(C)C(=O)Nc1ccccc1 (stereo not drawn)	.	.	.	.	0.8
OC(c1cccnc1)c1nc(/C=C/c2ccc(C(F)(F)F)cc2)cs1 (stereo not drawn)	.	.	.	.	4.3
COC(=O)C1=C(C(=O)OC)[C@@H]2Nc3ccccc3[C@@]23C[C@@H](C(=O)OC)N=C3N1	-1.1	i	-13.6	-4.6	10.6
Cc1cc(O)c(C=O)c2c1C(=O)Oc1c(CO)c(O)c3c(c1O2)C(O)OC3=O (stereo not drawn)	.	+	107.5*	-1.0	23.7

High-throughput results deposited in PubChem BioAssay by several laboratories.
